Legend:
[1] = target: T1, Mitogen-activated protein kinase 12 (Homo sapiens) (UniProt P53778); conditions: at 1 µM;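 also: values are averaged p38gamma kinase inhibition readings, compounds tested at 1 µM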
T1 sequence (whole entry): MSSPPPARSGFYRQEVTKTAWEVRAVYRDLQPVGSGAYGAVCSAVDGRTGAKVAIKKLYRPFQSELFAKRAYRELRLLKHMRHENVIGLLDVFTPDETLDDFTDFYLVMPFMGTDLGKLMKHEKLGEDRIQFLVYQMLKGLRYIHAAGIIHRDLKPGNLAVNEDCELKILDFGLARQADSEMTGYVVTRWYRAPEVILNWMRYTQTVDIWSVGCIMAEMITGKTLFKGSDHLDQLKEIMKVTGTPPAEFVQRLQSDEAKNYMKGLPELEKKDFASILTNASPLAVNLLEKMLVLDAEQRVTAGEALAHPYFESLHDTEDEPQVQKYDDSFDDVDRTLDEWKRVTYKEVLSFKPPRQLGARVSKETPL

[2] = target: SRSF protein kinase 1 (Homo sapiens) (UniProt Q96SB4); conditions: at 0.1 µM
Chain of SRSF protein kinase 1 (Homo sapiens) (Q96SB4 whole entry, canonical isoform): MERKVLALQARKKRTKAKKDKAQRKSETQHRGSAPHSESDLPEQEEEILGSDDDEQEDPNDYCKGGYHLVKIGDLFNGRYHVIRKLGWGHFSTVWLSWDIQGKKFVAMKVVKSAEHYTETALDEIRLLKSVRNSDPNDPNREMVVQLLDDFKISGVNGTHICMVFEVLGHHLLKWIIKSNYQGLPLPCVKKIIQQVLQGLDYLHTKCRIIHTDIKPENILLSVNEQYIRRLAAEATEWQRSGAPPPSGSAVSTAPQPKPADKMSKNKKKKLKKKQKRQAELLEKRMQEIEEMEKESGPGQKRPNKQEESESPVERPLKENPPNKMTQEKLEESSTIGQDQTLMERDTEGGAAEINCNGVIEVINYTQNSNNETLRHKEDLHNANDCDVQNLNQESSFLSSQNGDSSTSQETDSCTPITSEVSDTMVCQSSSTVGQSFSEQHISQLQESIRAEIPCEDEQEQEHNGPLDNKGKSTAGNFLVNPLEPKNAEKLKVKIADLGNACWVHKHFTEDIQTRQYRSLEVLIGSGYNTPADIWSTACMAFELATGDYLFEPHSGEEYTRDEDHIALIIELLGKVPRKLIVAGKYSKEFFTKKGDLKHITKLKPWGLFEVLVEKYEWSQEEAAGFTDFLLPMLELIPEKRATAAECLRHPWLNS

[3] = target: SRSF protein kinase 1 (Homo sapiens) (UniProt Q96SB4); conditions: at 1 µM
[4] = target: Phosphatidylinositol 4,5-bisphosphate 3-kinase catalytic subunit alpha isoform (Homo sapiens) (UniProt P42336); conditions: at 0.1 µM
Chain of Phosphatidylinositol 4,5-bisphosphate 3-kinase catalytic subunit alpha isoform (Homo sapiens) (P42336 whole entry, canonical isoform): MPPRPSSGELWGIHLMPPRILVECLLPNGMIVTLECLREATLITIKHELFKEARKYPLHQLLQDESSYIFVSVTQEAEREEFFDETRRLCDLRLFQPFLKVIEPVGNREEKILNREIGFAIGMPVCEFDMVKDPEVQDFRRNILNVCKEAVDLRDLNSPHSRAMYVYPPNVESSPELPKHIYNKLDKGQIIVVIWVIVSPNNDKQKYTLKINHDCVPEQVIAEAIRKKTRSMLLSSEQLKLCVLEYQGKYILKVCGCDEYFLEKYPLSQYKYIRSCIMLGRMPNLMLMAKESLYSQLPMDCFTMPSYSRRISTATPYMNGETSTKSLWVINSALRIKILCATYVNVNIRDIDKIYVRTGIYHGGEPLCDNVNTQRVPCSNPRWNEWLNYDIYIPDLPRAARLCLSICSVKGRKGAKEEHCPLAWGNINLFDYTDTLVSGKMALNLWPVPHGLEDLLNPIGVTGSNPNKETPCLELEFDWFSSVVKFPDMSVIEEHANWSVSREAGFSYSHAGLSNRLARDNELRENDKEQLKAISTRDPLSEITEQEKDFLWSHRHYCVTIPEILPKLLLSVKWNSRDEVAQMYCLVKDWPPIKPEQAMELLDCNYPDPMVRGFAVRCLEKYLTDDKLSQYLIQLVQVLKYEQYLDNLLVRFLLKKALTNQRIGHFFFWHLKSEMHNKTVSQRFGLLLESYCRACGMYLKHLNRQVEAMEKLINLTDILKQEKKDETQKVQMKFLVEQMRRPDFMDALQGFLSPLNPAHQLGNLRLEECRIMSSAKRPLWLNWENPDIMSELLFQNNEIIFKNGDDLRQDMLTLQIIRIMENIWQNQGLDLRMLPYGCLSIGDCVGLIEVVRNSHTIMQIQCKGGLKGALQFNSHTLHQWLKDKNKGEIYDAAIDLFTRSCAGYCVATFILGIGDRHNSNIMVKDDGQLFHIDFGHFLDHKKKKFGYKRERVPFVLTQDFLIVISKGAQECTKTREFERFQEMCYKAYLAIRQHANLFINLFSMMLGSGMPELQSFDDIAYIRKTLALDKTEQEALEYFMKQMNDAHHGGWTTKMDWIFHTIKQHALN

[5] = target: Phosphatidylinositol 4,5-bisphosphate 3-kinase catalytic subunit alpha isoform (Homo sapiens) (UniProt P42336); conditions: at 1 µM
[6] = target: T2, Phosphatidylinositol 4,5-bisphosphate 3-kinase catalytic subunit delta isoform (Homo sapiens) (UniProt O00329); conditions: at 0.1 µM
T2 sequence (whole entry): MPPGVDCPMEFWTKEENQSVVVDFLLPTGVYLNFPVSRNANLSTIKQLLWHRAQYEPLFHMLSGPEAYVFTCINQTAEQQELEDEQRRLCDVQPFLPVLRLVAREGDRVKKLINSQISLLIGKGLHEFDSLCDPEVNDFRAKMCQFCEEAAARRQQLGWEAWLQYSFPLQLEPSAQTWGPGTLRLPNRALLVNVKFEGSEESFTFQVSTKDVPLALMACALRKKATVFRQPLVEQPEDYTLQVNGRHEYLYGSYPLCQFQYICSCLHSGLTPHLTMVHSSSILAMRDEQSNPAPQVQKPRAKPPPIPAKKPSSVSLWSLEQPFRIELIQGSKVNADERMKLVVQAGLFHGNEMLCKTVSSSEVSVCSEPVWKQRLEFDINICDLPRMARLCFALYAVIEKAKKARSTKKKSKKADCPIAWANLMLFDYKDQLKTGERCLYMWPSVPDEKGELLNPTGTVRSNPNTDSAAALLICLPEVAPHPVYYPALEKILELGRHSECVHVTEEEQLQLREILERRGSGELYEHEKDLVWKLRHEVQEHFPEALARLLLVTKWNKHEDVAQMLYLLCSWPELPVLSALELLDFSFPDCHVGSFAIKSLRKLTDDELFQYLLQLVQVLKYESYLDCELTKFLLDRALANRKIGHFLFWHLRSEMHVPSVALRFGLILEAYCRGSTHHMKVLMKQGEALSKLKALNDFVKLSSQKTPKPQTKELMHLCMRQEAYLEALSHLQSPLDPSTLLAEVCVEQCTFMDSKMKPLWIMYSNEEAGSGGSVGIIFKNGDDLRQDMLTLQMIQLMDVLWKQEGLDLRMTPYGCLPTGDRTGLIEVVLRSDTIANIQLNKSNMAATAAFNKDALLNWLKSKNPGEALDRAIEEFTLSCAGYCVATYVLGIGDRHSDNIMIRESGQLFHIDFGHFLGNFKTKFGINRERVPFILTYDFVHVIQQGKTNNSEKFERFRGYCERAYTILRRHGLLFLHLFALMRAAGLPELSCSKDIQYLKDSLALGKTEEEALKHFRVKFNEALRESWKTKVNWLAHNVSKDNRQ

[7] = target: T2, Phosphatidylinositol 4,5-bisphosphate 3-kinase catalytic subunit delta isoform (Homo sapiens); conditions: at 1 µM
[8] = target: Phosphatidylinositol 4-kinase beta (Homo sapiens) (UniProt Q9UBF8); conditions: at 0.1 µM
Chain of Phosphatidylinositol 4-kinase beta (Homo sapiens) (Q9UBF8 2-816 limits assumed): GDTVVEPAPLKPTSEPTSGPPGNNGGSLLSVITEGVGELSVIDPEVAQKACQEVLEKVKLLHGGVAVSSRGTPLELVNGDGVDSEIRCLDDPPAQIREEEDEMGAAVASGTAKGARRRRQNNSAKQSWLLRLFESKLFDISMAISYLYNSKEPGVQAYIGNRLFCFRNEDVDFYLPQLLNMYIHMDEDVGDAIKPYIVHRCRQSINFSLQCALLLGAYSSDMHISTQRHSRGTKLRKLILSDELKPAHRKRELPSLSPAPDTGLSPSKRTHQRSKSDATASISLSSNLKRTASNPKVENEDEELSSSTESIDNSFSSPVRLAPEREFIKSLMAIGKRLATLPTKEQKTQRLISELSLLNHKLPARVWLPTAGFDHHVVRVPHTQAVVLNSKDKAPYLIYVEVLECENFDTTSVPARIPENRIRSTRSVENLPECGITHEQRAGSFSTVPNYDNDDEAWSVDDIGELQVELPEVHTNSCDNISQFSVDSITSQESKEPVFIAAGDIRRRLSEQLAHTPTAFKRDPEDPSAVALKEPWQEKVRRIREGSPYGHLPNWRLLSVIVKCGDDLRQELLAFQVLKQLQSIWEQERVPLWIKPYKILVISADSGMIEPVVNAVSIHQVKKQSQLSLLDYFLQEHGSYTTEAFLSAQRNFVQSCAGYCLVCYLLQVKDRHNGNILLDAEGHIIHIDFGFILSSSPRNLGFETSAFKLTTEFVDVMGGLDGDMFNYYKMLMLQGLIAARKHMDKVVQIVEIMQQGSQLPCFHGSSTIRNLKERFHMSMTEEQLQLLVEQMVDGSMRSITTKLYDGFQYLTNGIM

[9] = target: Phosphatidylinositol 4-kinase beta (Homo sapiens) (UniProt Q9UBF8); conditions: at 1 µM
[10] = target: Sphingosine kinase 1 (Homo sapiens) (UniProt Q9NYA1); conditions: at 0.1 µM
Chain of Sphingosine kinase 1 (Homo sapiens) (Q9NYA1 whole entry): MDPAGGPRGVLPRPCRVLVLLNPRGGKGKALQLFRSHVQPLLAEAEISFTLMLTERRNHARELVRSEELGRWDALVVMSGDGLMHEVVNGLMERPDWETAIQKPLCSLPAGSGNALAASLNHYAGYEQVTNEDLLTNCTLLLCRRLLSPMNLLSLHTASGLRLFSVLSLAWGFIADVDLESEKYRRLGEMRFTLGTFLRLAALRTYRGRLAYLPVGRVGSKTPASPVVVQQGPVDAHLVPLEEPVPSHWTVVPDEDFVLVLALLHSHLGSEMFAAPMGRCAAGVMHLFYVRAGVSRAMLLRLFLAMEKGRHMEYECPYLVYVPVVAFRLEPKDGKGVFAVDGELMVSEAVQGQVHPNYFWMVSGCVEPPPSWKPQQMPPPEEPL

[11] = target: Sphingosine kinase 1 (Homo sapiens) (UniProt Q9NYA1); conditions: at 1 µM
[12] = target: T3, Sphingosine kinase 2 (Homo sapiens) (UniProt Q9NRA0); conditions: at 0.1 µM
T3 sequence (whole entry): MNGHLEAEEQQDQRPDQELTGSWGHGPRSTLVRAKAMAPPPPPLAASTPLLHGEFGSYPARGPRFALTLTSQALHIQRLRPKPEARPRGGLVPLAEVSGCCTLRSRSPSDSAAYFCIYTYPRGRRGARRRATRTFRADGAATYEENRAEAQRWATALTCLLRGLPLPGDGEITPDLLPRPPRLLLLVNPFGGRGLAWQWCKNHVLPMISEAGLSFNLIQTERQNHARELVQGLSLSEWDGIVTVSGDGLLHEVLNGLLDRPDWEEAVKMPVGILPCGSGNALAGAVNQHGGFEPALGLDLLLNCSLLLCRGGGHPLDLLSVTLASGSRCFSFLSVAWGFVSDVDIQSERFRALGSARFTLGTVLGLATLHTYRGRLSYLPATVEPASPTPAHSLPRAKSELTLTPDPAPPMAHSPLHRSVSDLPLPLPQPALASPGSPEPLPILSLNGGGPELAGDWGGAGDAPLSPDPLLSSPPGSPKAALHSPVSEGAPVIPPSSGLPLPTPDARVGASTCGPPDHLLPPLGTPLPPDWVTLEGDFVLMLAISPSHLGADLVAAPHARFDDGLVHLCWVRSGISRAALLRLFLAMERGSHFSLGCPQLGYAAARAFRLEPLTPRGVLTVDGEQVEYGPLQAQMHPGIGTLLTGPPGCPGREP

[13] = target: T3, Sphingosine kinase 2 (Homo sapiens); conditions: at 1 µM
[14] = target: Casein kinase II subunit alpha (Homo sapiens) (UniProt P68400); conditions: at 0.1 µM
Chain of Casein kinase II subunit alpha (Homo sapiens) (P68400 whole entry, looked up): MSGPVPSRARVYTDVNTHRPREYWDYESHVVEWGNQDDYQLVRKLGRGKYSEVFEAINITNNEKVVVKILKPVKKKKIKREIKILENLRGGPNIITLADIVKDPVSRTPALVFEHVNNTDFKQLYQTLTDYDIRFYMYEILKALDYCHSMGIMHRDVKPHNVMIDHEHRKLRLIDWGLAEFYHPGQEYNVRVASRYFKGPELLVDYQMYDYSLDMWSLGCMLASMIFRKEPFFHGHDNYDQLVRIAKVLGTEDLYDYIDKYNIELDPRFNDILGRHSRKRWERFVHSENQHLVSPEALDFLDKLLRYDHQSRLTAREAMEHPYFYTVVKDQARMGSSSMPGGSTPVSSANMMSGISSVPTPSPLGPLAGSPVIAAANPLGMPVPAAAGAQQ

[15] = target: Casein kinase II subunit alpha (Homo sapiens) (UniProt P68400); conditions: at 1 µM
[16] = target: T4, Inhibitor of nuclear factor kappa-B kinase subunit alpha (Homo sapiens) (UniProt O15111); conditions: at 0.1 µM
T4 sequence (whole entry): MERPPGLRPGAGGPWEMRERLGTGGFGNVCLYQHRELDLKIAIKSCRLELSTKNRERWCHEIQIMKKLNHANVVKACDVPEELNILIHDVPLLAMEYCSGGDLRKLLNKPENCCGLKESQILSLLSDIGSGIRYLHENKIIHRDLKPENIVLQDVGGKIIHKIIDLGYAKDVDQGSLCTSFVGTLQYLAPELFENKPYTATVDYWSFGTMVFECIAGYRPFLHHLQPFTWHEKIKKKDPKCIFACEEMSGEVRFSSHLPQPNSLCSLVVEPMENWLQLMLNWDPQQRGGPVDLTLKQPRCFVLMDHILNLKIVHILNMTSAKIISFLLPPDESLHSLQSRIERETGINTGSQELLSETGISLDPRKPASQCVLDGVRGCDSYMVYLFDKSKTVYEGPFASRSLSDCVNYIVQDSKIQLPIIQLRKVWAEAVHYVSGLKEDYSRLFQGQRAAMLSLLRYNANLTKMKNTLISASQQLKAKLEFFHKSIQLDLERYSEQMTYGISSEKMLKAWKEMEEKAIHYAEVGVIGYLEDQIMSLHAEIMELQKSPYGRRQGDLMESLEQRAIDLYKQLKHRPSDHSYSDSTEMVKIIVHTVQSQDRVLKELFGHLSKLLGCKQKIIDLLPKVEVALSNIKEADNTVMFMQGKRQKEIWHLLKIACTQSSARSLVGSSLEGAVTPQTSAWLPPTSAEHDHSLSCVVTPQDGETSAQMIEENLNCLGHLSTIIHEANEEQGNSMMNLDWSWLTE

[17] = target: T4, Inhibitor of nuclear factor kappa-B kinase subunit alpha (Homo sapiens); conditions: at 1 µM
[18] = target: T5, Inhibitor of nuclear factor kappa-B kinase subunit beta (Homo sapiens) (UniProt O14920); conditions: at 0.1 µM
T5 sequence (whole entry): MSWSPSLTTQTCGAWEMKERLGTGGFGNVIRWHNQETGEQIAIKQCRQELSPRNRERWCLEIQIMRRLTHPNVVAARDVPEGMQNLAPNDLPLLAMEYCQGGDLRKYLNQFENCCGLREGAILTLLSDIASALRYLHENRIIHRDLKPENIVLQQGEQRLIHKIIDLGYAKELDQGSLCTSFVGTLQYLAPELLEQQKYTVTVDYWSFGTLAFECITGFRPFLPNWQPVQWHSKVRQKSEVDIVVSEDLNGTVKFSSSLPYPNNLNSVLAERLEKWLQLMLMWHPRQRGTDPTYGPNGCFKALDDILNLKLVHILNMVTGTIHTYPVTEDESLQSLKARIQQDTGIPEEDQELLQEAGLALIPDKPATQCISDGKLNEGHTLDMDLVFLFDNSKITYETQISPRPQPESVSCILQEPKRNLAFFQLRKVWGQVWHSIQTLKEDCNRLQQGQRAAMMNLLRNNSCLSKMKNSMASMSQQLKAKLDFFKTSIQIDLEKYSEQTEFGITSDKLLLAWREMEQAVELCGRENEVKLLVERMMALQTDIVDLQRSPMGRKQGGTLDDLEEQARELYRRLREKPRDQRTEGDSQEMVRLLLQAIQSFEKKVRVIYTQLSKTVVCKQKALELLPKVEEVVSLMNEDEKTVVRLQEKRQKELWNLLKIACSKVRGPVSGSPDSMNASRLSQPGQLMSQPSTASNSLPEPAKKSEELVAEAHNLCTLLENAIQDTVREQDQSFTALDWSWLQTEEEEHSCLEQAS

[19] = target: T5, Inhibitor of nuclear factor kappa-B kinase subunit beta (Homo sapiens); conditions: at 1 µM
[20] = target: T6, Inhibitor of nuclear factor kappa-B kinase subunit epsilon (Homo sapiens) (UniProt Q14164); conditions: at 0.1 µM;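 also: mean inhibition of IKKε reported, from the GSK PKIS dataset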
T6 sequence (whole entry): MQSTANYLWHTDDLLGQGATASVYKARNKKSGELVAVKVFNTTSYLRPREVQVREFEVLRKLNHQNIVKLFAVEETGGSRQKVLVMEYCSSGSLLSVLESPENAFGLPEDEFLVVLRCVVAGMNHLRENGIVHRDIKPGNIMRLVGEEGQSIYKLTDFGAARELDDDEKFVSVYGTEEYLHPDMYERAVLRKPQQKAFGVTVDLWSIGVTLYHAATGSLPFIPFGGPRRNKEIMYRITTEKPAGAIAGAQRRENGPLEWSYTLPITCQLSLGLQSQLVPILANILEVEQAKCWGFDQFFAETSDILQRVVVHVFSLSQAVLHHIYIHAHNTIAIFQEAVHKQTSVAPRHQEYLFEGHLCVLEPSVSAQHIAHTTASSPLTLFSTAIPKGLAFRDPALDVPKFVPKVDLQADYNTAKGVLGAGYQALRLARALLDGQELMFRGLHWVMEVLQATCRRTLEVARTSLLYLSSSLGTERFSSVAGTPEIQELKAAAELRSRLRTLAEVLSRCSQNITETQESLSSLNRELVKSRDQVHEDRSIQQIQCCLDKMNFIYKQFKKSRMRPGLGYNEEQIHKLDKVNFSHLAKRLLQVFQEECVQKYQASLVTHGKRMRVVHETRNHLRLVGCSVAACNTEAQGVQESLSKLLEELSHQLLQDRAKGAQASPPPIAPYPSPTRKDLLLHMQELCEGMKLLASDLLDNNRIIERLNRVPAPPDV

| Structure (SMILES) | inhibition [1] [%] | inhibition [2] [%] | inhibition [3] [%] | inhibition [4] [%] | inhibition [5] [%] | inhibition [6] [%] | inhibition [7] [%] | inhibition [8] [%] | inhibition [9] [%] | inhibition [10] [%] | inhibition [11] [%] | inhibition [12] [%] | inhibition [13] [%] | inhibition [14] [%] | inhibition [15] [%] | inhibition [16] [%] | inhibition [17] [%] | inhibition [18] [%] | inhibition [19] [%] | inhibition [20] [%] |
| --- | --- | --- | --- | --- | --- | --- | --- | --- | --- | --- | --- | --- | --- | --- | --- | --- | --- | --- | --- | --- |
| Fc1ccc(-c2cc(-c3c[nH]nc3-c3ccccn3)ccn2)cc1 | 3.28 | -0.82 | 1.31 | 4.44 | 3.51 | 2.06 | 3.22 | -6.09 | -0.81 | 1.6 | -2.44 | -0.74 | -0.12 | 3.83 | 11.9 | 5.34 | 3.99 | 5.76 | 9.85 | 8.65 |
| CNC(=O)c1cncc(/C=C/c2ccccc2Cl)c1 | -0.18 | 0.65 | 3.33 | 1.22 | 1.59 | 0.5 | 0.38 | 3.54 | 1.28 | 0.48 | -2.41 | 0.11 | -0.01 | 0.75 | 8.72 | 2.99 | -3.09 | -0.46 | 1.87 | 2.76 |
| Cc1cccc2c1NC(=O)/C2=N\Nc1ccc(S(N)(=O)=O)cc1 | 0.72 | -0.92 | -1.02 | 2.47 | 1.9 | 1.83 | 3.28 | -4.22 | -2.85 | 0.78 | 1.88 | -0.11 | 0.27 | -0.53 | 0.34 | 2.87 | 0.58 | 2.93 | 3.79 | 3.32 |
| c1ccc(COc2ccc(Nc3ncnc4ccc(-c5ccco5)cc34)cc2)cc1 | 0.69 | -1.86 | -1.65 | 0.06 | 2.59 | 3.33 | 4.52 | -1.76 | -1.04 | 1.84 | 0.95 | -2.53 | 1.35 | 1.23 | 4.42 | -5.49 | 0.49 | 1.07 | 0.01 | 4.51 |
| Clc1ccc(-c2nn3ncccc3c2-c2ccnc(Nc3ccccc3)n2)cc1 | 1.71 | -1.15 | -1.1 | 2.48 | 5.33 | 4.92 | 7.17 | -0.39 | 0.11 | 0.81 | -1.12 | -0.19 | 0.98 | 1.72 | 1.08 | -0.83 | 0.14 | -3.05 | -3.62 | 1.23 |
| CCCN(CCS(C)(=O)=O)Cc1ccc(-c2ccc3ncnc(Nc4ccc(OCc5cccc(F)c5)c(Cl)c4)c3c2)o1 | 1.28 | -1.14 | -0.67 | 0.82 | 4.19 | 0.06 | 6.07 | 1.73 | 0.08 | 7 | 0.07 | 0.75 | 0.76 | 4.77 | 9.35 | 3.79 | 2.86 | 0.53 | 0.26 | 2.17 |

Source: ChEMBL document CHEMBL1961873, “Compounds: GSK PKIS; Assays: Nanosyn kinase panel” (2012)
